# Assay outcomes deposited in PubChem BioAssay by Sanford-Burnham Center for Chemical Genomics.
# CYP2C19 act: human CYP2C19 activators, primary screen, biochemical, luminescence | 96,000 tested, under 10 active | recombinant CYP2C19, luciferin-H EGE luminescence; stronger effect = higher value; 0 = fully inhibited enzyme, 1 = untreated enzyme | Cytochrome P450 2C19 (Homo sapiens), P33261 | activation factor at 5 µM;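 active = activation factor of at least 2 at 5 µM in the primary screen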;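 note: 0 = wells with 2.5 mM tranylcypromine and 1 = vehicle-only wells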
# CYP2C9 inhib: blockers of cytochrome P450 2C9 activity – biochemical, luminescence, ADME assay, primary screen. inhibition, % at 5 µM. 20% of 96,000 active. CYP2C9 Supersomes, luciferin-H conversion;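 active = blocking of liver enzyme CYP2C9 beyond about 50% at 5 µM, limit read from the data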
# CYP2C9 activ: human CYP2C9 activators, primary screen, biochemical, luminescence; Cytochrome P450 2C9 (Homo sapiens), P11712; 1.4% of 96,000 active; recombinant CYP2C9, luciferin-H conversion; stronger effect = higher value; factor 1 = untreated enzyme, 0 = blocked; AID 1024, 2008; activation factor at 5 µM;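 active = activation factor of 2 or more for CYP2C9 at a 5 µM dose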;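 note: 0 = sulfaphenazole-blocked wells and 1 = vehicle-only wells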
# CYP2C19 inh: blockers of cytochrome P450 2C19 activity – biochemical, luminescence, ADME assay, primary screen | P33261 | CYP2C19 Supersomes, luciferin-H EGE luminescence, 30 min | inhibition, % at 5 µM | 21% of 96,000 active;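 active = CYP2C19 inhibition above a set limit at 5 µM in the primary screen, cut at about 50% in these data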;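 note: plate controls were negative control wells for no effect and 2.5 mM tranylcypromine positive control for full effect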
# CD11b adhes inh: inhibitors of CD11b/CD18 adhesion to fibrinogen, primary screen, K562 cells, luminescence; 0.54% of 93,000 active; inhibition, % at 10 µM; ATPlite luminescence; Mn2+ added to activate the integrin;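 active = primary inhibition of 50% or more at 10 µM, then 40% or more on retest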
# Target sequence (P05107 whole entry, looked up, other chains not shown): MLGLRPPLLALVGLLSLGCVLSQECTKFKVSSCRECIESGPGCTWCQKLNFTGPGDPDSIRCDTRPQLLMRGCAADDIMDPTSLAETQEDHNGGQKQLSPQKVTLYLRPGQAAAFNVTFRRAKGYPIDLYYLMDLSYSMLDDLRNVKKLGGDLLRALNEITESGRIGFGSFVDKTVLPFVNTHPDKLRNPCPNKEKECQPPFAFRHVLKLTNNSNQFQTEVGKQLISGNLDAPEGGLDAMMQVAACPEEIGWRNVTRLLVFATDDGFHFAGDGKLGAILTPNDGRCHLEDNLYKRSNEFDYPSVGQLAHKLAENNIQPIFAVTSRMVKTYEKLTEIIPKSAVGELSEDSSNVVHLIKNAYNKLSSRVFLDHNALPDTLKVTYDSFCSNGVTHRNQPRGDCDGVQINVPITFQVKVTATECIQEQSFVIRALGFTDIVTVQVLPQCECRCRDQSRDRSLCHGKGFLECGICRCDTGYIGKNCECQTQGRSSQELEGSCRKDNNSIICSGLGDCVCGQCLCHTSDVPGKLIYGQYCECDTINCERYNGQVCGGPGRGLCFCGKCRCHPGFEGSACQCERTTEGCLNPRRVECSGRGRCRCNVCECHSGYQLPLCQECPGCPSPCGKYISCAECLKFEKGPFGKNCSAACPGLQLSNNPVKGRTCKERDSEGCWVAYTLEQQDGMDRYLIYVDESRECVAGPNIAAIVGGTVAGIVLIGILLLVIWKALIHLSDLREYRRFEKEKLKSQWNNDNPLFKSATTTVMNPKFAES
# CD11b adhes enh: enhancers of CD11b/CD18 adhesion to fibrinogen, primary screen, K562 cells, luminescence. AID 1499, 2009. ATPlite luminescence. activation, % at 10 µM. 0.07% of 93,000 active;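 active = 10 µM primary screen giving 50% or more activity, confirmed by 40% or more on retest at that dose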
# * marks the source's active call; other numbers are inactive results; . = not tested or not shown. A selection: hits, their analogues and other compounds. The true share with any hit is near 28%.
SMILES,CYP2C19 act,CYP2C9 inhib,CYP2C9 activ,CYP2C19 inh,CD11b adhes inh,CD11b adhes enh
O=[N+]([O-])c1ccc(N2CCN(CCO)CC2)cc1Sc1nc2ccccc2[nH]1,0.6,55.6*,0.4,37.4,.,.
CC1(C)CC(=O)C(/C=N/c2ncccc2C(=O)O)=C(O)C1,1.1,1.6,1,-9.0,-11.3,-2.9
O=C1CC(N2CCN(c3ccc(C(=O)c4ccc(F)cc4)cc3)CC2)C(=O)N1 (configuration not stated),1,6.8,0.9,3.2,-0.6,-3.2
C=C1CC(C)OC(c2ccccc2OCC(O)CN2CCCCC2)C1 (configuration not stated),1,-3.5,1,-4.5,1.6,-5.2
CC(=O)c1c(C)[nH]c(C(=O)Nc2cccnc2)c1C,0.9,52.2*,0.5,10.2,14.1,5.0
CCC(=O)Nc1ccccc1C(=O)OCC(=O)c1cccc2ccccc12,0.9,73.0*,0.3,10.8,0.3,2.0
N=c1c(C(=O)NCc2ccc(F)cc2)cc2c(=O)n3ccccc3nc2n1Cc1cccnc1,0.9,19.9,0.8,7.3,0.6,30.3
CCCCC(=O)NCCc1cc2c(OC)ccc(OC)c2[nH]c1=O,1,-132.4,2.3*,2.9,.,.
Cc1csc2nc(CNS(=O)(=O)c3ccc4c(c3)CCCC4)cn12,0.5,-103.1,2*,54.3*,-6.1,-3.5
Cc1c(Br)c([N+](=O)[O-])nn1CC(=O)N1CCCc2ccccc21,0.9,37.6,0.6,12.9,3.5,0.5
Cc1ccc(C(=O)N(Cc2nc(-c3ccc(C)cc3)no2)C(C)C)cc1,0.9,6.3,0.9,12.5,-3.4,0.7
CCCCn1c(SCC(=O)N2CCCC2)nnc1-c1ccccc1,0.5,1.1,1,51.9*,1.9,-3.3
CCC(=O)NC(c1ccc([N+](=O)[O-])cc1)c1c(O)ccc2ccccc12 (configuration not stated),0.1,54.3*,0.5,94.4*,-0.6,-3.0
Cc1ccc(C)c(NC(=O)c2nc(-c3ccccc3)n(-c3ccccc3)n2)c1,0.2,71.2*,0.3,79.0*,3.6,-2.9
COc1ccc(-n2nc(C(=O)NCC(=O)NCC3CCCO3)c3ccccc3c2=O)c(OC)c1 (configuration not stated),1.1,37.2,0.6,-5.6,13.1,-2.0
O=C1COc2ccc(C(=O)c3ccccc3C(=O)NCc3ccco3)cc2N1,0.3,9.5,0.9,66.6*,8.3,-2.0
CCOC(=O)N1CCN(C(=O)CCn2c(=S)[nH]c3cc(OCC)c(OCC)cc3c2=O)CC1,0.9,23.8,0.8,7.4,-12.4,2.7
Cc1ccc(CS(=O)(=O)CCC(=O)NCCCN2CCCC2)cc1,1.1,9.9,0.9,-9.4,.,.
COc1ccc(S(=O)(=O)NC(CC(=O)NCCc2ccc(OC)c(OC)c2)c2ccco2)cc1 (configuration not stated),1,9.7,0.9,2.1,-24.2,1.4
CC1CC(C)CN(C(=O)c2ccccc2Nc2ccc(SC(F)F)cc2)C1 (configuration not stated),0.2,76.3*,0.2,80.6*,.,.
OC(COc1ccc2ccccc2c1)CN1CCN(c2ccc(F)cc2)CC1 (configuration not stated),0.5,-1.9,1,51.2*,2.8,-0.7
Cc1cc(NC(=O)/C=C/c2ccc(F)cc2)n(-c2nc3ccccc3[nH]2)n1,.,.,.,.,14.0,45.4
O=C(OCc1ccc2c(c1)OCO2)c1cccc(S(=O)(=O)N2CCCCC2)c1,0.1,99.3*,0,92.5*,-29.7,-0.4
O=C(OCC(=O)N1CCN(c2ccccc2)CC1)c1ccc2ncsc2c1,0.3,-63.3,1.6,73.2*,9.1,1.3
COc1cc(CNC2CCC(C)C2)cc(OC)c1 (configuration not stated),0.4,-13.1,1.1,61.8*,1.1,2.5
SMILES,CYP2C19 act,CYP2C9 inhib,CYP2C9 activ,CYP2C19 inh,CD11b adhes inh,CD11b adhes enh
CCCN(CCC)C(=O)CSc1nc2ccsc2c(=O)n1NC(=O)c1ccccc1,1.1,66.1*,0.3,-12.8,-9.9,-2.6
CC1CCN(C(=O)CN(C)S(=O)(=O)c2cccc3nsnc23)CC1,0.9,23.4,0.8,11.2,.,.
c1ccn2c(SCc3ccc4c(c3)OCO4)nnc2c1,0.3,8.1,0.9,65.3*,-13.6,5.3
CCCc1[nH]nc2c1C(c1ccc(OC)c(Cn3nnc4ccccc43)c1)C(C#N)=C(N)O2 (configuration not stated),0.6,62.5*,0.4,43.1,-1.4,-0.6
CCC1Oc2ccccc2N(CC(=O)Nc2ccccc2OC)C1=O (configuration not stated),0.2,63.0*,0.4,77.5*,-7.7,-3.1
CC(C)C(=O)Nc1ccc(C(=O)NNC(=O)CCCOc2ccc(Cl)cc2Cl)cc1,0.9,39.5,0.6,7.2,7.5,1.8
Cc1cc2nnc(SCC(=O)NCc3cccs3)n2c2ccccc12,0.5,-220.9,3.2*,49.3,-5.2,-5.5
COc1ccc2oc(=O)c(C(=O)Oc3ccc(NC(C)=O)cc3)cc2c1,0.9,8.4,0.9,9.2,.,.
Cc1cc(OCc2cc3c(cc2Cl)OCO3)c2c(C)cc(=O)oc2c1,.,.,.,.,-2.5,23.7
Cc1ccc(NC(=O)C2CC(=O)N(Cc3ccccc3)C2)cc1S(=O)(=O)N1CCCCCC1 (configuration not stated),.,.,.,.,50.7,-3.9
Cc1ccc(S(=O)(=O)N(Cc2ccccc2)c2ccccc2C(=O)NCc2ccco2)cc1,0.5,99.0*,0,48.2,4.0,0.8
CCOC(=O)c1c(NC(=O)CN2CCCCC2)sc2c1CCN(C(=O)OCC)C2,0.3,47.1,0.5,65.2*,.,.
CCOC(=O)/C=C1\NC(=O)C(C)S1 (configuration not stated),1,-109.5,2.1*,4.9,-40.9,0.1
COc1ccc(C2CCCN2C(=O)Nc2ccc(C)c(C)c2)cc1OC (configuration not stated),0.2,14.2,0.9,75.5*,-4.0,1.2
CN1/C(=N\O)c2cccc3cccc1c23,0.3,-77.1,1.8,70.3*,-1.1,-2.8
COc1ccc(CSc2nc(C)cc(=O)[nH]2)cc1,0.7,36.5,0.6,32.1,-8.3,-3.3
